Drawing on PubChem BioAssay (NCI), this text covers growth for nine molecules.

What all share (assay): NCI-60 one-dose screen, 48 h (100 = growth as untreated, 0 = no growth, -100 = all killed)
One assay deals with SK-MEL-2 melanoma. As to conditions: 10 µM unless noted.
Another assay deals with EKVX NSCLC. The settings on record: 10 µM unless noted.
For the next assay, the system named is SN12C renal. The settings on record: 10 µM unless noted.
The next assay relates to UO-31 renal. As to conditions: 10 µM unless noted.
Another assay has as its system TK-10 renal. As to conditions: 10 µM unless noted.
The next assay concerns ACHN renal. The settings on record: 10 µM unless noted.
The test system of the next assay is A498 renal. As to conditions: 10 µM unless noted.
In another assay the test system is CCRF-CEM leukemia. The settings on record: 10 µM unless noted.
For another assay, the system named is RPMI-8226 leukemia. The settings on record: 10 µM unless noted.
The subject of a further assay is OVCAR-8 ovarian. The settings on record: 10 µM unless noted.
The next assay relates to OVCAR-5 ovarian. As to conditions: 10 µM unless noted.
Another assay deals with OVCAR-4 ovarian. As to conditions: 10 µM unless noted.
Another assay has as its system SK-OV-3 ovarian. The settings on record: 10 µM unless noted.
Another assay relates to OVCAR-3 ovarian. The settings on record: 10 µM unless noted.
A further assay has as its system HS 578T breast. As to conditions: 10 µM unless noted.
A further assay concerns NCI/ADR-RES ovarian. As to conditions: 10 µM unless noted.
In a further assay the test system is CAKI-1 renal. The settings on record: 10 µM.
Another assay relates to MOLT-4 leukemia. As to conditions: 10 µM unless noted.
The next assay concerns SR leukemia. The settings on record: 10 µM unless noted.
The test system of the next assay is IGROV1 ovarian. The settings on record: 10 µM unless noted.

About 83,000 compounds went through this panel and 20% of them were active in at least one assay; those are over-represented in the sample as a whole.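 96-well plates, one dose, 48 hours. Percent growth reported; active if below 10.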 A number with no mark means an inactive call. Active and inactive are the calls of the source.

For `CC1(C)N=C(N)N=C(N)N1c1ccc(F)c(C(F)(F)F)c1`, the growth was 54.4% in the assay on SK-MEL-2 melanoma; 65.2% in the assay on EKVX NSCLC; 47.4% with SN12C renal; 41.8% with UO-31 renal; 65.5% in the assay with TK-10 renal; 36% with ACHN renal. Also, the growth in the assay on A498 renal was 93.1%; in the assay on CCRF-CEM leukemia, 20.8%; in the assay on RPMI-8226 leukemia, 50.4%; in the assay with OVCAR-8 ovarian, 8.44% (active); in the assay on OVCAR-5 ovarian, 41.8%; in the assay with OVCAR-4 ovarian, 55.3%. Also, the growth in the assay on SK-OV-3 ovarian is 60.5%; in the assay on OVCAR-3 ovarian, 53.9%; in the assay with HS 578T breast it was 99.3%; in the assay on NCI/ADR-RES ovarian it was 91.9%.

For the molecule `CCOC(=O)NNc1nncc2ccccc12`, the growth was 119% in the assay with SK-MEL-2 melanoma; 78.3% in the assay on EKVX NSCLC; 97% in the assay on SN12C renal; 90.4% with UO-31 renal; 106% with TK-10 renal; 84.1% in the assay on CAKI-1 renal. Also, the growth in the assay with A498 renal is 96%; in the assay on CCRF-CEM leukemia, 109%; in the assay with MOLT-4 leukemia, 94%; in the assay on SR leukemia it was 93.3%; in the assay with OVCAR-8 ovarian it was 98.2%; with OVCAR-4 ovarian, 116%. Further, the growth in the assay on IGROV1 ovarian was 106%; in the assay with OVCAR-3 ovarian it was 121%; in the assay on HS 578T breast, 98.9%; with NCI/ADR-RES ovarian, 103%.

Take `C/C(=N/O)c1ccc(NC(=O)Cn2nc(-c3ccc(Cl)cc3)nc2N)cc1`: the growth with SK-MEL-2 melanoma is 84.9%; in the assay with EKVX NSCLC, 98.6%; with SN12C renal, 102%; with UO-31 renal it was 66%; with TK-10 renal, 120%; with A498 renal, 103%. Besides, the growth is 85.8% in the assay on CCRF-CEM leukemia; 66.7% in the assay with MOLT-4 leukemia; 81.2% with SR leukemia; 93.4% with RPMI-8226 leukemia; 81.6% in the assay with OVCAR-8 ovarian; 108% in the assay on OVCAR-5 ovarian. The growth in the assay with OVCAR-4 ovarian was 119%; in the assay on SK-OV-3 ovarian, 72.6%; in the assay on IGROV1 ovarian, 89.7%; in the assay with OVCAR-3 ovarian, 104%; in the assay with HS 578T breast it was 88.5%.

Consider `COc1cc(NS(C)(=O)=O)ccc1Cc1c2ccccc2nc2ccccc12`, for which the growth in the assay on SK-MEL-2 melanoma was 104%; in the assay with EKVX NSCLC it was 45.3%; in the assay with SN12C renal it was -6.92% (active); with UO-31 renal, -5.05% (active); in the assay on TK-10 renal, 23.9%; in the assay with CAKI-1 renal, -4.78% (active). Further, the growth in the assay with A498 renal is -8.76% (active); in the assay on CCRF-CEM leukemia, 3.42% (active); in the assay with MOLT-4 leukemia, 4.35% (active); in the assay with SR leukemia it was -5.52% (active); in the assay on RPMI-8226 leukemia, 22%; in the assay with OVCAR-8 ovarian it was 2.44% (active). In addition, the growth in the assay with OVCAR-4 ovarian was 38.8%; in the assay with SK-OV-3 ovarian, 18%; in the assay on IGROV1 ovarian, 36.5%; in the assay on OVCAR-3 ovarian it was -76.6% (active); in the assay on HS 578T breast it was 48%; with NCI/ADR-RES ovarian, 62.3%.

For the molecule `COc1ccc(C2CC(c3cc(Cl)c(C)cc3OC)=NN2c2ccc(S(N)(=O)=O)cc2)cc1OC` (centres undefined), the growth in the assay with SK-MEL-2 melanoma is 95.8%; in the assay on EKVX NSCLC, 80.6%; in the assay on SN12C renal, 87.4%; in the assay with UO-31 renal, 59.1%; in the assay on TK-10 renal it was 113%; in the assay on ACHN renal, 84%. In addition, the growth with A498 renal was 112%; with RPMI-8226 leukemia, 91%; in the assay on OVCAR-8 ovarian, 73.8%; with OVCAR-5 ovarian it was 70.6%; in the assay with OVCAR-4 ovarian, 87.8%; with SK-OV-3 ovarian, 116%. Further, the growth in the assay on IGROV1 ovarian is 79.1%; in the assay with OVCAR-3 ovarian, 103%; with HS 578T breast it was 101%; with NCI/ADR-RES ovarian, 77.2%.

Turning to `CCCOC(=O)c1ccc([N+](=O)[O-])o1`, the growth with SK-MEL-2 melanoma was 102%; with EKVX NSCLC, 112%; in the assay with SN12C renal, 103%; with UO-31 renal it was 96.2%; with TK-10 renal, 104%; with ACHN renal, 105%. Besides, the growth in the assay on CCRF-CEM leukemia is 97.4%; with RPMI-8226 leukemia it was 97.5%; in the assay on OVCAR-8 ovarian, 109%; with OVCAR-5 ovarian, 99.5%; in the assay on OVCAR-4 ovarian, 95.1%; in the assay on SK-OV-3 ovarian it was 113%. In addition, the values for the growth in the assay on IGROV1 ovarian, with OVCAR-3 ovarian and in the assay with NCI/ADR-RES ovarian were 102%, 123% and 104%, respectively.

On to `CCN(CC)c1ccc(C2CC(c3cc(OC)c(OC)c(OC)c3)=NN2)cc1` (centres undefined), for which the growth in the assay with SK-MEL-2 melanoma is 27.6%; with EKVX NSCLC, 27.6%; in the assay with SN12C renal, 47.2%; in the assay on UO-31 renal it was 36.5%; in the assay with TK-10 renal it was 77.8%; in the assay with ACHN renal, 75.3%. For the same molecule, the growth with A498 renal was -2.94% (active); in the assay with MOLT-4 leukemia it was 7.4% (active); in the assay with SR leukemia it was -10.8% (active); in the assay with RPMI-8226 leukemia, -13.1% (active); with OVCAR-8 ovarian, 6.48% (active); with OVCAR-5 ovarian it was 40.6%. Also, the growth is 37.2% in the assay with OVCAR-4 ovarian; 5.94% (active) with SK-OV-3 ovarian; 17.7% with IGROV1 ovarian; -13.3% (active) in the assay on HS 578T breast; -37% (active) in the assay with NCI/ADR-RES ovarian.

Regarding `c1ccc(OCC[P+](c2ccccc2)(c2ccccc2)c2ccccc2)cc1`, the growth with SK-MEL-2 melanoma was -16.2% (active); in the assay on EKVX NSCLC, 26.3%; in the assay with SN12C renal it was 29.8%; in the assay with UO-31 renal, 63.5%; with TK-10 renal it was 40.2%; in the assay on ACHN renal, 60.5%. Moreover, the growth in the assay with A498 renal is 74.2%; in the assay with MOLT-4 leukemia, 34.8%; in the assay on SR leukemia, 22.7%; in the assay on RPMI-8226 leukemia, 10.9%; in the assay on OVCAR-8 ovarian, 24.5%; in the assay with OVCAR-5 ovarian, 43.1%. For the same molecule, the growth with OVCAR-4 ovarian was 15.8%; with SK-OV-3 ovarian it was 39.5%; in the assay with IGROV1 ovarian it was 8.06% (active); in the assay on OVCAR-3 ovarian, -31.5% (active).

For `CN(C)CC/C=C1\c2ccccc2Sc2ccc(Cl)cc21`, the growth in the assay on SK-MEL-2 melanoma was 89.6%; in the assay with EKVX NSCLC it was 78.6%; with SN12C renal, 48%; with UO-31 renal, 41.3%; in the assay with TK-10 renal it was 75.8%; in the assay on CAKI-1 renal it was 52.7%. For the same molecule, the growth in the assay with A498 renal is 89.5%; in the assay on CCRF-CEM leukemia it was 59.4%; in the assay with MOLT-4 leukemia it was 44.8%; in the assay with SR leukemia, 62%; in the assay with RPMI-8226 leukemia it was 72%; in the assay with OVCAR-8 ovarian, 69.2%. For the same molecule, the growth is 69.9% in the assay on OVCAR-4 ovarian; 74.1% with SK-OV-3 ovarian; 53.8% with IGROV1 ovarian; 74.4% with OVCAR-3 ovarian; 65.6% in the assay with HS 578T breast; 63.2% in the assay with NCI/ADR-RES ovarian.
